Most compounds without a hit are left out; they make up all but 1% or so of the library.
FEN1 inh-1 – human FEN1 inhibition | Recombinant FEN1 flap cleavage, fluorescence, 15 min | Potency, µM (highest dose often 114 µM), actives largely listed as inhibitors | 0.35% of 390,000 active | AID 588795; also: nearly all actives have a fitted effect of over 65% in size
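Quantitative HTS format: each compound was titrated, incubated with 10 nM nuclease for 15 min at room temperature, then challenged with flap substrate at 50 nM final. Signal change over 15 min gave concentration–effect curves.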
RECQ1 inh-1 – RECQ1 (human) helicase inhibition; 0.54% of 240,000 active; AID 2549; Potency, µM (series often up to 57.3 µM), actives largely listed as inhibitors; P46063; RECQ1 DNA unwinding, red fluorescence kinetic read; also: nearly all actives have a fitted effect of over 30% in size
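50 nM RECQ1T1 preincubated 15 min with compound in Tris pH 8.0 buffer with MgCl2, DTT, Tween-20 and 2.5 ug/ml poly(dI-dC); started with 200 nM TAMRA/BHQ-2 forked duplex and 2 mM ATP. Unwinding read as fluorescence (525/598 nm), two reads 2 h apart.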
BLM helicase inh – inhibitors of human Bloom syndrome helicase BLM. P54132. recombinant BLM DNA unwinding, fluorescence dequenching. Potency, µM (titrated, usually from 56.1 µM), actives largely listed as inhibitors. 0.2% of 350,000 active; also: nearly all actives have a fitted effect of over 35% in size
APE1 inh-1 – blocks human APE1 abasic DNA cleavage. Potency, µM (doses to about 65.8 µM), usual class: inhibitors. recombinant APE1, TAMRA/BHQ-2 abasic DNA cleavage fluorescence. 0.35% of 350,000 active; also: nearly all actives have a fitted effect of over 55% in size
Target sequence (P27695 whole entry, looked up): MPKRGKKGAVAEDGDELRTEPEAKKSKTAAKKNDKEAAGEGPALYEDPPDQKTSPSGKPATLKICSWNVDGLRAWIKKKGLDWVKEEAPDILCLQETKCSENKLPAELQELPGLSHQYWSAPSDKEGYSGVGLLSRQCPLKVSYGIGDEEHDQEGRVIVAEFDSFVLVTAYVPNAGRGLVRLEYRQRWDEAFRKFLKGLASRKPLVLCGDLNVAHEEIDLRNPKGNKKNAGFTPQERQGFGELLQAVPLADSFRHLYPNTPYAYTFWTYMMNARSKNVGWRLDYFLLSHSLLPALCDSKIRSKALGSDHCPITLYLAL
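Kinetic fluorescence read (525 ex/598 em nm, three reads 60 s apart) of AP-site incision; signal = third minus first read. Enzyme 0.75 nM, dual-labelled THF duplex 50 nM, compound preincubation 15 min RT.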
L3MBTL1 inh-1 – inhibitors of human L3MBTL1 | Q9Y468 | 0.66% of 230,000 active | Potency, µM (titrated, usually from 57.1 µM), usual class: inhibitors | AlphaScreen L3MBTL1–H3K9me1 peptide binding; also: nearly all actives have a fitted effect of over 60% in size
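First, the protein-peptide complex forms for 30 min at room temperature (L3MBTL1 50 nM, biotinylated H3K9me1 peptide 75 nM). Next, compounds are pin-transferred and incubated 30 min. Finally, AlphaScreen beads are added and read after 30 min.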
WRN helicase inh – WRN helicase (human) inhibition; 0.46% of 360,000 active; Potency, µM (doses to about 114 µM), hits mostly inhibitors; Q14191; WRN helicase unwinding, fluorescent forked duplex, kinetic; also: nearly all actives have a fitted effect of over 55% in size
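Kinetic red-fluorescence monitoring (525/598 nm) tracks WRN helicase activity after 100 nM fluorophore-quencher forked duplex and 2 mM ATP are added to 20 nM enzyme pretreated 15 min at room temperature with compound.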
APE1 dye cs – displaces fluorescent dye from DNA, flagging APE1 artifacts; shares compounds with APE1 inh-1; DNA fluorescent dye displacement counterscreen, fluorescence; Potency, µM (top dose mostly 28.5 µM), actives largely listed as inhibitors; 7% of 480 active; AID 2564;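 also: loss of thiazole orange fluorescence as the dye is displaced from duplex DNA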
Endo IV inh – counter-screen for APE1 inhibitors: inhibitors of E. coli endonuclease IV. shares compounds with APE1 inh-1. E. coli Endo IV, fluorogenic AP-site DNA cleavage. Potency, µM (top dose mostly 27.1 µM), hits mostly inhibitors. 4% of 560 active
APE1 inh-2 – confirmation of inhibitors of human APE1 endonuclease; shares compounds with APE1 inh-1; purified APE1, fluorogenic abasic-site DNA cleavage; Potency, µM (highest dose often 57.1 µM), most hits filed as inhibitors; 44% of 750 active; AID 2572; also: nearly all actives have a fitted effect of over 30% in size
APE1 FP inh – displaces DNA from human APE1 in FP assay; shares compounds with APE1 inh-1; APE1 binding to TAMRA-labelled double-stranded DNA, fluorescence polarization displacement; Potency, µM (titrated, usually from 28.5 µM), hits mostly inhibitors; 7% of 480 active
RECQ1 conf – confirmation of human RECQ1 helicase inhibitors. shares compounds with RECQ1 inh-1. RECQ1 helicase DNA unwinding, fluorescence. Potency, µM (highest dose often 229 µM), most hits filed as inhibitors. 28% of 610 active. AID 2708; also: nearly all actives have a fitted effect of over 45% in size
RECQ1 ADP FP – displaces ADP in a fluorescence polarization counter-screen for RECQ1 hits. shares compounds with RECQ1 inh-1. ADP fluorescence polarization displacement counterscreen. 27% of 530 active. Potency, µM (titrated, usually from 228 µM), hits mostly inhibitors. AID 2711; also: nearly all actives have a fitted effect of over 45% in size
RECQ1 inh-2 – RECQ1 helicase inhibition confirmed, round 2. shares compounds with RECQ1 inh-1. Potency, µM (series often up to 119 µM), most hits filed as inhibitors. 15% of 1,100 active. recombinant RECQ1 DNA unwinding, red fluorescence; also: nearly all actives have a fitted effect of over 50% in size
L3MBTL1 inh-2 – validation of human L3MBTL1 methyl-lysine binding inhibitors. L3MBTL1 methyl-lysine binding inhibition, biochemical qHTS. 91% of 500 active. shares compounds with L3MBTL1 inh-1. Potency, µM, hits mostly inhibitors; also: nearly all actives have a fitted effect of over 70% in size
L3MBTL1 ctr – interferes with AlphaScreen signal in L3MBTL1 counterscreen. shares compounds with L3MBTL1 inh-1. AlphaScreen counterscreen, signal inhibition. Potency, µM (doses to about 57.1 µM), usual class: inhibitors. 500 tested, under 10 active
FEN1 inh-2 – confirmation of human FEN1 inhibitors | shares compounds with FEN1 inh-1 | FEN1 flap cleavage, TAMRA/BHQ2 fluorogenic DNA substrate | Potency, µM, hits mostly inhibitors | 79% of 880 active | AID 720498; also: nearly all actives have a fitted effect of over 60% in size
Numbers stand for hits; . = inactive; ? = inconclusive; / = not tested or not shown. Calls follow the shape of the dose curve; as a rule, active = well fitted curve in the direction sought with a large enough effect; inconclusive = small, poorly fitted or top-dose-only effect, or another doubt; inactive = no such curve, though single readings can be large; an effect the other way counts as inactive or inconclusive.

SMILES	FEN1 inh-1	RECQ1 inh-1	BLM helicase inh	APE1 inh-1	L3MBTL1 inh-1	WRN helicase inh	APE1 dye cs	Endo IV inh	APE1 inh-2	APE1 FP inh	FEN1 inh-2	others
O=C(c1ccccc1)c1ccc(OCCCN2CCCC2)cc1	.	.	.	.	.	.	/	/	/	/	/
Nc1ncnc2oc(-c3ccco3)c(-c3ccco3)c12	35µM	10µM	16µM	7.9µM	25µM	?	.	.	40µM	.	60	RECQ1 conf=50µM;RECQ1 ADP FP=40µM;RECQ1 inh-2=.
Cc1ccc(-c2cc(-c3ccco3)c(C#N)c(=O)[nH]2)cc1	?	?	25µM	35µM	28µM	32µM	.	.	?	?	67	L3MBTL1 inh-2=21;L3MBTL1 ctr=.
COC(=O)c1sc2ccccc2c1NC(=O)c1ccc(S(=O)(=O)N2CCCCC2)cc1	.	.	.	.	.	.	/	/	/	/	/
O=c1ccc2[n+]([O-])c3ccc(O)cc3oc-2c1	40µM	16µM	/	25µM	3.2µM	.	.	?	13µM	0.018µM	60
N#Cc1ccc(C(=O)OCC(=O)Nc2cccc(S(=O)(=O)NC3=NCCC3)c2)cc1	.	/	/	.	.	.	/	/	/	/	/
Cc1ccc(S(=O)(=O)N2CCN(c3nc(N(C)c4cc(Cl)ccc4O)nc4ccccc34)CC2)cc1	.	/	/	/	/	/	/	/	/	/	/
O=C(Nc1cccc(S(=O)(=O)NC2=NCCCCC2)c1)c1cc(-c2ccco2)nc2ccccc12	.	20µM	?	13µM	35µM	?	.	.	?	.	/	RECQ1 inh-2=?;L3MBTL1 inh-2=3;L3MBTL1 ctr=.

Assay outcomes deposited in PubChem BioAssay by National Center for Advancing Translational Sciences (NCATS).
